High-throughput results as filed in PubChem.
Many of the other results were omitted from the sample, so hits are more common in it than they were.
TTR transcr act – TTR transcription activators in neuroblastoma reporter cells, primary screen, cell-based, luminescence, SH-SY5Y, TTR promoter Gaussia luciferase | 100% = recombinant luciferase protein wells | activation, % at 16.7 µM | 1.3% of 92,000 active | AID 1117267, 2014;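 active = activation above the mean of all tested compounds plus 3 SD, cut at about 9.5% in these data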;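 also: cells exposed to compounds for one day before reading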
HuH7 TTR inh – TTR promoter reporter inhibitors in hepatoma cells, counter-screen for TTR transcription activator project, cell-based, luminescence, HuH7 hepatoma. shares compounds with TTR transcr act. HuH7 TTR promoter-Gaussia luciferase reporter. inhibition, % at 16.7 µM. 4% of 1,100 active. AID 1117279, 2014;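 active = average inhibition above the solvent-only control wells' mean plus 3 SD, cut at about 15% in these data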;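 also: inhibitors lower well luminescence so higher value means more inhibition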
TTR up confirm – TTR transcription activators, retest, confirmation, cell-based, luminescence, SH-SY5Y, triplicate; shares compounds with TTR transcr act; activation, % at 16.7 µM; 1,100 tested, under 10 active; SHSY5Y TTR promoter Gaussia luciferase; 100% = purified Lucia enzyme wells, no cells;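 active = mean activation above a set limit taken from the earlier primary screen, cut at about 11% in these data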
Each line names hits and unclear results; the compound was inactive in the other large screens (follow-up assays come after a bar, where shown).

O=C(CCCSc1nc2ccccc2s1)NCc1ccc2c(c1)OCO2	none
Cc1cc(-c2nnn(CCCOC(C)(C)C)c2C)ccc1-c1cn(CCCOC(C)(C)C)nn1	none
CC(C)(C)CC(=O)Nc1cc2c3c(c1)CC(=O)N3CCC2	none
CCOC(=O)c1cc(N2CCCCC2)nc2ccccc12	none
CC(C)(C)S(=O)N1Cc2cc(=O)n(Cc3ccccc3)cc2[C@H]1CCO (some centres not stated)	TTR transcr act 11 | HuH7 TTR inh inactive | TTR up confirm inactive
C[C@H](NC(=O)C1(c2ccccc2)CCN(C(=O)[C@H]2CSCN2C(=O)OC(C)(C)C)CC1)C(=O)O	none
COc1ccccc1Nc1nnc(C)c(=O)[nH]1	none
O=S(=O)(N[C@@H]1CC[C@H](CCNS(=O)(=O)c2ccccc2Cl)O[C@@H]1CO)c1ccccc1	none
COC(=O)c1cc(NCc2ccccc2F)ccc1N1CCOCC1	TTR transcr act 10 | HuH7 TTR inh inactive | TTR up confirm inactive
Cc1cccc(-c2noc(-c3ccoc3C)n2)c1	none
CCN1CCCc2cc(CN(CCN3CCOCC3)C(=S)Nc3ccc(C)cc3)ccc21	none
CC1CCCC(C)N1C(=O)COC(=O)c1nn(C)c(=O)c2ccccc12 (configuration not stated)	none
CN(c1ccc(C(=O)Nc2nccs2)cc1)S(=O)(=O)c1ccccc1	none
O=C(NNC(=O)c1ccc(Cl)cc1Cl)c1csc(-c2cccnc2)n1	none
O=C(NC1CCCCC1)C12CC3CC(C1)CC(n1cncn1)(C3)C2	TTR transcr act 13 | HuH7 TTR inh inactive | TTR up confirm inactive
Cc1ccc(C#N)c(SCCN2CCCCC2)n1	none
COc1ccccc1OC1=NS(=O)(=O)c2ccccc21	none
Cc1cc(C(=O)N/N=C/c2cccc(OC(=O)c3cccc(Br)c3)c2)n[nH]1	none
CCCCN(C(=O)c1cccc(S(=O)(=O)N2CCN(Cc3ccccc3)CC2)c1)c1ccccc1	TTR transcr act 27 | HuH7 TTR inh inactive | TTR up confirm inactive
Cc1ccc(S(=O)(=O)NC[C@@H]2C[C@H](c3ccccc3)ON2S(=O)(=O)c2ccc(C)cc2)cc1	TTR transcr act 10 | HuH7 TTR inh inactive | TTR up confirm inactive
Cc1nc(-c2nnc(SCC(=O)Nc3ccc(Cl)cc3)n2C)cs1	TTR transcr act 23 | HuH7 TTR inh inactive | TTR up confirm inactive
O=C(Cc1ccccc1)NCCCN1CCN(CCCNC(=O)Cc2ccccc2)CC1	none
COC(=O)c1cccc(NC(=S)Nc2cccc(Cl)c2Cl)c1	none
O=C(Cn1nc(C(F)(F)F)c2c1CCCC2)NCc1ccco1	TTR transcr act 14 | HuH7 TTR inh inactive | TTR up confirm inactive
COc1ncnc2c1ncn2CCCNCCCN1CCCC1=O	TTR transcr act 15 | HuH7 TTR inh inactive | TTR up confirm inactive
CC(C)(C)S(=O)(=O)c1ccccc1C(=O)O	none
Oc1ccc(CCc2n[nH]c(=S)n2-c2ccc(F)cc2)cc1	none
CCCCNCc1cc(OCC)c(OCC(N)=O)cc1Br	TTR transcr act 17.6 | HuH7 TTR inh inactive | TTR up confirm inactive
Cc1ccc([N+](=O)[O-])cc1NC(=O)Cc1cccs1	none
CCN(CC)CCNC(=O)C(=O)Nc1cc2c3c(c1)CC(=O)N3CCC2	none
O=C(CSc1nnc(-c2ccncc2)o1)N1CCc2ccccc2C1	none
O=C(CNCc1ccc(Cl)cc1)N1CCc2ccccc2C1	none
COc1ccc(S(=O)(=O)NCC(=O)N(CC(=O)NCc2ccco2)Cc2ccccc2)cc1	none
O=C(NC12CC3CC(CC(C3)C1)C2)c1cc(F)c(F)cc1Cl	none
COc1ccc(S(=O)(=O)CCC(=O)N2CCN(c3ccc(F)cc3)CC2)cc1	TTR transcr act 10.2 | HuH7 TTR inh inactive | TTR up confirm inactive
O=[N+]([O-])c1cccc(-c2nc(-c3ccccn3)no2)c1	none
O=C(CCC1=NS(=O)(=O)c2ccccc2N1)NC1CCCCCCC1	none
COc1cccc(C(=O)NC2CC(C)(C)NC(C)(C)C2)c1OC	none
COc1ccc([N+](=O)[O-])cc1NS(=O)(=O)c1cc(C(=O)N2CCN(C)CC2)ccc1OC	none
Cc1cccc(C)c1OCC(O)CNC(C)(C)C (configuration not stated)	none
COc1ccc(CC(=O)OCc2nnc(C3COc4ccccc4O3)o2)cc1OC (configuration not stated)	none
Cc1nc2ccccc2cc1C(=O)NCc1ccc(F)cc1	none
CN(C)S(=O)(=O)Oc1ccsc1C(=O)Nc1ccc(Br)cc1	none
CC1CCCC(NC(=O)COC(=O)Cc2ccc(Cl)cc2)C1C (configuration not stated)	none
CC1CCN(C(=O)c2[nH]cnc2C(=O)Nc2ccccc2)CC1	none
C=CCOC(=O)C1=C(C)NC(C)=C(C(=O)OCC=C)C1c1ccco1	none
O=C(NNC(=O)c1cc2ccccc2oc1=O)c1ccccc1	none
COc1cccc(-c2nc(C#N)c(N3CCN(C(=O)c4ccco4)CC3)o2)c1	none
N#CC1CCN(c2ncccc2[N+](=O)[O-])CC1	none
CCCCCN1C/C=C\C(c2ccc(OC)cc2)N(Cc2ccc(F)cc2)C(=O)C1 (configuration not stated)	none
CCn1nc(C)c(CN2CCCC(C(=O)c3cccc(OC(C)C)c3)C2)c1C (configuration not stated)	none
CCOc1ccc(S(=O)(=O)N2CCCCC2)cc1NC(=O)c1cccnc1OCC	none
O=C(NCc1ccccn1)C1CCN(S(=O)(=O)c2ccccc2)CC1	none
Cc1ccccc1Nc1nc(N)nc(CSc2nnc(C)n2C)n1	none
COC(=O)c1cc(C#N)c(=O)[nH]c1C	none
CC1=C(C(=O)N2CCCC(N3CCN(c4cccc(C(F)(F)F)c4)CC3)C2)OCCO1 (configuration not stated)	TTR transcr act 11 | HuH7 TTR inh inactive | TTR up confirm inactive
CCNc1nc(NC(C)CC)nc(Oc2ccc(OCC)nn2)n1 (configuration not stated)	TTR transcr act 12.6 | HuH7 TTR inh inactive | TTR up confirm inactive
CCC(CC)C(=O)Nc1cccc(C(=O)Nc2nnc(C)s2)c1	none
CCOc1ccc(-n2c(SCC(N)=O)nc3c([nH]c4ccccc43)c2=O)cc1	TTR transcr act 12
CCOc1cc(NC(=O)c2ccco2)c(OCC)cc1NC(=O)CCc1ccccc1OC	none
C[n+]1cc[nH]c1SCC(=O)c1ccccc1	none
COc1ccc(C(CNC(=O)COc2ccccc2C)N2CCOCC2)cc1 (configuration not stated)	none
CCc1nnc(NC(=O)COC(=O)c2cc(OC)cc(OC)c2)s1	none
COCCOC(=O)C1=C(C)Nc2ncnn2C1c1ccco1 (configuration not stated)	TTR transcr act 13 | HuH7 TTR inh inactive | TTR up confirm inactive
CC(C)C(=O)NC(=S)Nc1ccc(CN2CCOCC2)cc1	none
